ID4 SMM = binders of human ID4 protein | P47928 | small molecule microarray, Flag-ID4 binding, fluorescence F/B | calls only | 31,000 tested, 1.2% active | AID 624137; call rule not given here;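 note: a binder raises fluorescence above local background on the spot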
Target sequence (P47928 whole entry, looked up): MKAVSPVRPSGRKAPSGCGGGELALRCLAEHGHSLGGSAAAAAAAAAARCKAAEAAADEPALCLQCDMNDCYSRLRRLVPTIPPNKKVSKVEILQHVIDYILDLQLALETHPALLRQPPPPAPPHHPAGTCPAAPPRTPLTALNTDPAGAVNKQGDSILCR
mut p53 react = mutant p53 pathway reactivation. SW480 PUMA-promoter luciferase. activation, % at 9.98 µM. 28,000 tested, 1.5% active; in the data active = activation above about 52%
An asterisk follows results filed as active; i = inactive; x = no result given; + = active, no number. Compounds with a hit are over-represented: about 2.1% of the library has one in this group of screens.

SMILES	ID4 SMM	mut p53 react
COc1cc2c(cc1NC(=O)CSc1nnnn1C)oc1ccccc12	i	147*
COc1ccc(CN(C)C[C@@H]2Oc3ccc(NS(=O)(=O)c4cn(C)cn4)cc3CC(=O)N([C@@H](C)CO)C[C@@H]2C)cc1	x	-1
COc1ccc(CN(C)C[C@@H]2Oc3ccc(NC(=O)Cc4cn(C)c5ccccc45)cc3CC(=O)N([C@@H](C)CO)C[C@H]2C)cc1	+	-10
COc1cc(SC)ccc1C(=O)NCCc1c[nH]c2ccccc12	i	12
O=C(Nc1ccc(S(=O)(=O)NCC2CCCO2)cc1)C1CCCO1 (stereo unspecified)	i	-1
COc1ccc(-c2nc3cc(C(C)C)ccc3o2)cc1NC(=O)COc1ccc(C)cc1	i	64*
C[C@H](CO)N1C[C@H](C)[C@@H](CN(C)Cc2ccccc2)Oc2ccc(NS(C)(=O)=O)cc2C1=O	+	-2
O=C(O)c1cc(NC(=O)C2CCCO2)cc(NC(=O)C2CCCO2)c1 (stereo unspecified)	+	-7
COc1ccc(NC(=O)CSc2nc3ccccc3o2)c([N+](=O)[O-])c1	i	69*
Cc1cc(C)nc(NC(=O)NC(=O)COc2ccc(Cl)cc2Cl)n1	i	-11
O=C(CSc1nnc(-c2ccco2)n1-c1cccc2ccccc12)Nc1ccc(C(=O)O)cc1	+	3
CCCC(=O)N(CCc1c[nH]c2ccccc12)[C@@H]1CC(C(=O)NCCO)=C[C@H](Oc2c(I)cc(CO)cc2OC)[C@H]1O	+	x
C[C@@H]1CN([C@H](C)CO)C(=O)c2cc(NC(=O)CCCN(C)C)ccc2O[C@@H]1CN(C)C(=O)Nc1cccc2ccccc12	i	-7
C[C@H]1CCCCO[C@H](CN(C)S(=O)(=O)c2cn(C)cn2)[C@@H](C)CN([C@@H](C)CO)C(=O)c2cc(NC(=O)c3ccccc3)ccc2O1	i	-3
C[C@@H]1O[C@@H](O[C@H]2[C@@H]3C=CO[C@@H](O[C@@H]4O[C@H](CO)[C@@H](O)[C@H](O)[C@H]4O)[C@@H]3[C@@]3(CO)O[C@@H]23)[C@H](OC(=O)/C=C/c2ccc(O)cc2)[C@H](O)[C@H]1O	x	-64
C[C@@H]1CN([C@H](C)CO)C(=O)c2cc(C#CCN(C)C)cnc2O[C@@H]1CN(C)C(=O)c1cccc(F)c1	i	x
C[C@@H]1CN([C@@H](C)CO)C(=O)c2cccc(NC(=O)c3cnccn3)c2O[C@@H]1CN(C)C(=O)Nc1ccccc1	i	9
CCCN(C)C[C@H]1OCc2cn(nn2)CCCC(=O)N([C@H](C)CO)C[C@H]1C	+	x
COc1ccc(NC(=O)CSc2nnc(C)s2)c([N+](=O)[O-])c1	i	2
Cc1ccc(S(=O)(=O)N[C@H](Cc2ccccc2)C(=O)CCl)cc1	x	-55
Cc1c(C(=O)C2C(=O)C(=O)N(Cc3cccnc3)C2c2cccs2)cnn1-c1ccccc1 (stereo unspecified)	i	43
O=C1c2ccccc2S(=O)(=O)N1CCCCN1CCN(c2ncccn2)CC1	+	-3
O=C(COc1ccccc1Cl)NCc1ccco1	i	21
COc1ccc(NC(=O)CSc2nnc(-c3ccco3)n2-c2ccccc2)cc1	i	15
O=C(CSc1nc2c(c(=O)n1Cc1ccco1)C1(CCCC1)Cc1ccccc1-2)c1cccs1	i	-7
SMILES	ID4 SMM	mut p53 react
O=C(N[C@@H]1C[C@H]2CC[C@@H]1C2)c1ccc(CSc2ccccc2)cc1	i	42
N#Cc1ccccc1CSc1nnc(-c2ccco2)n1-c1ccccc1	i	5
O=C1CC2(CCCC2)CC(=O)N1CCCCN1CCN(c2ncccn2)CC1	i	x
C[C@@H]1CN([C@@H](C)CO)C(=O)c2cc(NS(=O)(=O)c3ccccc3)ccc2O[C@@H](C)CCCCO[C@H]1CN(C)C(=O)c1ccncc1	i	8
Cc1noc(C)c1S(=O)(=O)N(C)C[C@@H]1OCCCC[C@H](C)Oc2ccc(NC(=O)CCCN(C)C)cc2C(=O)N([C@H](C)CO)C[C@H]1C	i	7
COc1ccc(NC(=O)CSc2nnc(N)s2)c(OC)c1	i	6
C[C@@H]1CCCCO[C@H](CN(C)Cc2ccc(C(=O)O)cc2)[C@H](C)CN([C@H](C)CO)C(=O)c2cc(NS(=O)(=O)c3ccccc3)ccc2O1	x	5
O=C(CSc1nnnn1-c1ccccc1)Nc1cc(Cl)cc(Cl)c1	i	-3
C[C@@H]1CN([C@H](C)CO)C(=O)c2cccc(NC(=O)c3nc4ccccc4s3)c2O[C@H]1CN(C)C(=O)Nc1cccc2ccccc12	+	-10
CC(C)NC(=O)N(C)C[C@@H]1Oc2ncc(C3=CCCCC3)cc2C(=O)N([C@H](C)CO)C[C@H]1C	i	15
O=[N+]([O-])c1ccccc1S(=O)(=O)N1CCN(Cc2cccc(OCCO)c2)CC1	i	x
COc1ccc(-c2cc(=O)c3c(O)c(OC)c(O)c(OC)c3o2)cc1	x	58*
C[C@@H]1CCCCO[C@H](CN(C)S(=O)(=O)c2cn(C)cn2)[C@@H](C)CN([C@H](C)CO)C(=O)c2cc(NS(C)(=O)=O)ccc2O1	i	3
C[C@H](CO)N1C[C@H](C)[C@@H](CN(C)C(=O)Nc2ccccc2)Oc2ccc(NS(C)(=O)=O)cc2C1=O	+	7
C[C@@H]1CN([C@H](C)CO)S(=O)(=O)c2ccc(C#Cc3ccccc3)cc2O[C@@H]1CN(C)C(=O)C1CC1	i	-6
NCCCCCCNC(=O)[C@H]1C[C@H]2C(=O)N[C@@H](Cc3ccccc3)C(=O)N2[C@H]1c1cccc(OCCO)c1	+	x
Cc1ccc(NC(=O)CCCOc2ccccc2)c([N+](=O)[O-])c1	i	79*
CC(C)C#Cc1cnc2c(c1)C(=O)N([C@H](C)CO)C[C@@H](C)[C@H](CN(C)C(=O)c1ccccn1)O2	i	11
Cc1cccnc1NCC(O)COc1ccccc1 (stereo unspecified)	+	25
COc1ccc2ncc3c(c2c1)-c1cc(Cl)ccc1OC3	i	69*
C[C@@H]1CCCCO[C@@H](CN(C)C(=O)Nc2ccccc2)[C@@H](C)CN([C@@H](C)CO)C(=O)c2cc(NC(=O)Cc3ccccc3)ccc2O1	i	-9
Cn1c(SCC(=O)Nc2ccc(Cl)cc2Cl)nnc1-c1ccc(Cl)cc1	i	4
O=C(CCn1cnc2ccccc2c1=O)Nc1cccc(C(=O)c2ccccc2)c1	i	-2
Cc1ccc(-c2noc(CSc3nnc(C)n3-c3cccc(C)c3)n2)cc1	i	2
O=C(NCCSc1nc2cc(C(F)(F)F)ccc2s1)C12CC3CC(CC(C3)C1)C2	i	-8
SMILES	ID4 SMM	mut p53 react
CNC[C@@H]1Oc2ccc(NS(=O)(=O)c3ccccc3)cc2CC(=O)N([C@@H](C)CO)C[C@@H]1C	i	10
CC(C)C[C@H](NC(=O)[C@@H](O)[C@H](N)Cc1ccccc1)C(=O)O	i	-6
COc1ccc(S(=O)(=O)N(C)C[C@H]2OCCCC[C@H](C)Oc3ccc(NS(=O)(=O)c4cn(C)cn4)cc3C(=O)N([C@@H](C)CO)C[C@@H]2C)cc1	x	3
C[C@H]1CN([C@@H](C)CO)C(=O)c2cc(-c3ccc(C(=O)N(C)C)cc3)cnc2O[C@@H]1CN(C)C	i	x
Cc1nc2nc(NCc3cccc([N+](=O)[O-])c3)[nH]n2c(=O)c1Cc1ccccc1	i	9
O=C1c2cccc3cccc(c23)C(=O)N1CCCSc1ncn[nH]1	i	45
COc1cc2ncnc(Nc3ccc(Cl)cc3F)c2cc1OC	i	x
CC(=O)N(C)C[C@@H]1Oc2cc(-c3ccccc3F)ccc2S(=O)(=O)N([C@@H](C)CO)C[C@H]1C	x	2
CNC[C@H]1Oc2ccc(NC(=O)Nc3ccc4c(c3)OCO4)cc2C(=O)N([C@@H](C)CO)C[C@@H]1C	i	-4
COc1ccc(OCC(=O)Nc2ccccc2OC(F)F)cc1	i	65*
CCC(=O)Nc1ccc2c(c1)OC[C@@H](C)N(CCc1ccccc1)C[C@@H](C)[C@H](OC)CN(C)C2=O	i	x

Assay outcomes as filed in PubChem.
